# Several values for one entry are separate records, joined by “and”; a condition that tells them apart may be missing. Identical values can stand only once. Inconclusive results are not listed. Where a call stands in place of a potency, no number is given. Where a structure was tested more than once in an assay, its records may differ in their call. Activity calls are given as the source filed them. The call rests on the fitted dose curve; in most records, active means well fitted curve in the direction sought with a large enough effect in the repeat runs; inconclusive means weak or mixed curves; inactive means no such curve, though single readings can be large; an effect the other way counts as inactive or inconclusive.
# Tests used:
# [1] = A CellTox Green Cytotoxicity Assay to monitor cytotoxicity in HEK293 cells - 40 hour (AID 1224871); conditions: CellTox Green fluorescence; series mostly up to 76.8 µM; further: nearly all actives have a fitted effect of over 45% in size; further: potency means the concentration at half of the fitted maximal effect
# Method in brief: (§1)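 Dead-cell fluorescence measured kinetically: asymmetric cyanine dye, HEK293, 600 cells/well, 5 h settle, 23 nL cpd/DMSO, 37 C, reads 0–40 h every 8 h.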
# [2] = qHTS RealTime-Glo MT Cell Viability Assay in HEK293 cells - 16 hour (AID 1224872); conditions: RealTime-Glo luminescence; series mostly up to 76.8 µM; further: nearly all actives have a fitted effect of over 50% in size; further: potency means the concentration at half of the fitted maximal effect
# Method in brief: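 Luminescence generated by NanoLuc from substrate produced by living HEK293 cells served as the viability signal. Each value reflects the reading at its stated time point during continuous 40 h compound exposure at 37 C.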
# [3] = qHTS RealTime-Glo MT Cell Viability Assay in HEK293 cells - 40 hour (AID 1224874); conditions: RealTime-Glo luminescence; max response: stronger effect = lower value; further: nearly all actives have a fitted effect of over 50% in size; further: potency means the concentration at half of the fitted maximal effect
# Method in brief: (§2)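 600 HEK293 cells per well, dispensed already mixed with RealTime-Glo MT reagents. Compound dosing came 5 h later. The same wells were read for luminescence at 0, 8, 16, 24, 32 and 40 h of exposure at 37 C.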
# [4] = A CellTox Green Cytotoxicity Assay to monitor cytotoxicity in HEK293 cells - 24 hour (AID 1224875); conditions: CellTox Green fluorescence; series mostly up to 76.8 µM; further: nearly all actives have a fitted effect of over 45% in size
# Method in brief: as §1
# [5] = A CellTox Green Cytotoxicity Assay to monitor cytotoxicity in HepG2 cells - 16 hour (AID 1224876); conditions: CellTox Green fluorescence; series mostly up to 76.8 µM; further: nearly all actives have a fitted effect of over 45% in size
# Method in brief: (§3)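 First, HepG2 cells (600/well) mixed with reagent were plated; second, after 5 h at 37 C they received compounds via pintool; third, fluorescence was measured at 0 h through 40 h at 8 h intervals.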
# [6] = qHTS RealTime-Glo MT Cell Viability Assay in HepG2 cells - 32 hour (AID 1224877); conditions: RealTime-Glo luminescence; series mostly up to 76.8 µM; further: nearly all actives have a fitted effect of over 55% in size; further: potency means the concentration at half of the fitted maximal effect
# Method in brief: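 Tox21 10K library screened in qHTS format on HepG2 cells carrying RealTime-Glo reagents. Compounds were added after a 5 h preincubation, and the luminescent signal from continuous culture was measured repeatedly during 40 h treatment.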
# [7] = A CellTox Green Cytotoxicity Assay to monitor cytotoxicity in HepG2 cells - 24 hour (AID 1224878); conditions: CellTox Green fluorescence; series mostly up to 76.8 µM; further: nearly all actives have a fitted effect of over 45% in size
# Method in brief: as §3
# [8] = A CellTox Green Cytotoxicity Assay to monitor cytotoxicity in HepG2 cells - 40 hour (AID 1224879); conditions: CellTox Green fluorescence; series mostly up to 76.8 µM; further: nearly all actives have a fitted effect of over 40% in size; further: potency means the concentration at half of the fitted maximal effect
# Method in brief: as §3
# [9] = qHTS RealTime-Glo MT Cell Viability Assay in HEK293 cells - 0 hour (AID 1224880); conditions: RealTime-Glo luminescence; series mostly up to 76.8 µM
# Method in brief: as §2
# [10] = qHTS RealTime-Glo MT Cell Viability Assay in HepG2 cells - 8 hour (AID 1224873); conditions: RealTime-Glo luminescence; series mostly up to 76.8 µM; further: nearly all actives have a fitted effect of over 55% in size
# Method in brief: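 HepG2 cells (600/well) mixed with RealTime-Glo MT reagent, settled 5 h at 37 C/5% CO2 before compound addition. Nonlytic NanoLuc luminescence from viable-cell prosubstrate reduction read repeatedly during 40 h treatment at 37 C.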
SMILES,Potency [1],Potency [2],max response [3],Potency [4],Potency [5],Potency [6],Potency [7],Potency [8],outcome [9],Potency [10],Potency [3]
COP(=O)(OC)OC=C(Cl)Cl,inactive,inactive,12.8% (inactive) and 2.89% (inactive) and 15.7% (inactive),inactive,inactive,inactive,inactive,inactive,inactive,–,–
O=P1(N(CCCl)CCCl)NCCCO1 (centres undefined),inactive,inactive,4.44% (inactive) and 0.328% (inactive) and -5.68% (inactive),inactive,inactive,inactive,inactive,inactive,inactive,–,–
CN(C)[C@@H]1C(=O)C(C(N)=O)=C(O)[C@@]2(O)C(=O)C3=C(O)c4c(O)cccc4[C@@](C)(O)[C@H]3[C@H](O)[C@@H]12,inactive,inactive,8.46% (inactive) [middle of 4 runs],inactive,inactive,inactive,inactive,inactive,inactive,inactive,–
O=C(O)CCl,inactive,inactive,1.08% (inactive) and -1.37% (inactive),inactive,inactive,inactive,inactive,inactive,inactive,inactive,–
CC[N+]1(C)CCCC1,inactive,inactive,3.6% (inactive) [middle of 4 runs],inactive,inactive,inactive,inactive,inactive,inactive,inactive,21.9 µM (active)
O=C(O)c1ccccc1O,inactive,inactive,2.39% (inactive) [middle of 5 runs],inactive,inactive,inactive,inactive,inactive,inactive,–,–
CNC,inactive,inactive,5.34% (inactive) and 10.3% (inactive),inactive,inactive,inactive,inactive,inactive,inactive,inactive,–
COc1ccccc1N,inactive,inactive,3.5% (inactive) [middle of 4 runs],inactive,inactive,inactive,inactive,inactive,inactive,inactive,–
O=S(=O)(O)O,inactive,inactive,-2.52% (inactive) [middle of 6 runs],inactive,inactive,inactive,inactive,inactive,inactive,inactive,–
C[C@]12CCC(=O)C=C1CC[C@@H]1[C@@H]2CC[C@]2(C)C(=O)CC[C@@H]12,48.2 µM (active) and inactive,24.1 µM (active) and inactive,-20.4% (inactive),inactive,inactive,inactive,inactive,inactive and 49 µM (active),inactive,–,24.1 µM (active) and 24.5 µM (active)
CC(Cl)(Cl)C(=O)O,inactive,inactive,2.34% (inactive) and 8.45% (inactive) and 2.19% (inactive),inactive,inactive,inactive,inactive,inactive,inactive,inactive,–
O=[N+]([O-])O,inactive,inactive,–,inactive,inactive,inactive,inactive,inactive,inactive,inactive,–
CCOP(=S)(OCC)Oc1ccc2c(C)c(Cl)c(=O)oc2c1,inactive,14 µM (active) and 43.6 µM (active) and inactive,-24.9% (inactive),inactive,inactive,inactive,inactive,inactive,inactive,inactive,12.4 µM (active) and 43.6 µM (active)
CC[n+]1ccccc1,inactive,inactive,9.29% (inactive) [middle of 4 runs],inactive,inactive,inactive and 49.1 µM (active),inactive,inactive,inactive,inactive,21.7 µM (active)
CCCCn1cc[n+](C)c1C,inactive,inactive,-1.35% (inactive) [middle of 6 runs],inactive,inactive,inactive and 44.2 µM (active),inactive,inactive,inactive,inactive,–
O=[N+]([O-])c1ccccc1O,inactive,inactive,3.7% (inactive) and -2.87% (inactive) and 7.99% (inactive),inactive,inactive,inactive,inactive,inactive,inactive,inactive,–
